ADAM10 inh: ADAM10 inhibition, QFRET primary screen; actives 0.62% (n = 370,000); inhibition, % at 7 µM; recombinant ADAM10, EDANS/DABCYL FRET peptide cleavage, 3 h; AID 720582;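 active means inhibition above a per-campaign cutoff equal to the mean of compounds falling between control-based bounds plus 3 SD, cut at about 20% in these data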
PLC-gamma1 inh: blocks human PLC-gamma1 enzyme activity | P19174 | purified PLC-gamma1, fluorogenic substrate, fluorescence | inhibition, % at 12.2 µM | actives 0.84% (n = 370,000) | AID 720700; in the data active means inhibition above about 9.5%
ADAM17 inh: inhibitors of human ADAM17; actives 0.83% (n = 370,000); P78536; recombinant ADAM17, EDANS/DABCYL FRET peptide cleavage; inhibition, % at 6.95 µM; AID 720648;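 active means inhibition above the mean of compounds lying between control limits plus 3 SD, set per campaign, cut at about 8.5% in these data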
proKLK7 act: activates the human kallikrein-7 zymogen. P49862. purified proKLK7, EDANS-DABCYL substrate fluorescence; 100% is mature enzyme control, 0% vehicle. activation, % at 7 µM. actives 0.9% (n = 370,000);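 active means activation above the mean of all tested compounds plus 3 SD, computed per campaign excluding outliers beyond control limits, cut at about 13% in these data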
PLCb3 inh: PLC-beta3 (human) inhibition, primary screen | Q01970 | Purified PLC-beta3, fluorogenic substrate, fluorescence | inhibition, % at 12.2 µM | actives 0.18% (n = 370,000) | AID 720704; in the data active means inhibition above about 11%
Target sequence (Q01970 whole entry, looked up): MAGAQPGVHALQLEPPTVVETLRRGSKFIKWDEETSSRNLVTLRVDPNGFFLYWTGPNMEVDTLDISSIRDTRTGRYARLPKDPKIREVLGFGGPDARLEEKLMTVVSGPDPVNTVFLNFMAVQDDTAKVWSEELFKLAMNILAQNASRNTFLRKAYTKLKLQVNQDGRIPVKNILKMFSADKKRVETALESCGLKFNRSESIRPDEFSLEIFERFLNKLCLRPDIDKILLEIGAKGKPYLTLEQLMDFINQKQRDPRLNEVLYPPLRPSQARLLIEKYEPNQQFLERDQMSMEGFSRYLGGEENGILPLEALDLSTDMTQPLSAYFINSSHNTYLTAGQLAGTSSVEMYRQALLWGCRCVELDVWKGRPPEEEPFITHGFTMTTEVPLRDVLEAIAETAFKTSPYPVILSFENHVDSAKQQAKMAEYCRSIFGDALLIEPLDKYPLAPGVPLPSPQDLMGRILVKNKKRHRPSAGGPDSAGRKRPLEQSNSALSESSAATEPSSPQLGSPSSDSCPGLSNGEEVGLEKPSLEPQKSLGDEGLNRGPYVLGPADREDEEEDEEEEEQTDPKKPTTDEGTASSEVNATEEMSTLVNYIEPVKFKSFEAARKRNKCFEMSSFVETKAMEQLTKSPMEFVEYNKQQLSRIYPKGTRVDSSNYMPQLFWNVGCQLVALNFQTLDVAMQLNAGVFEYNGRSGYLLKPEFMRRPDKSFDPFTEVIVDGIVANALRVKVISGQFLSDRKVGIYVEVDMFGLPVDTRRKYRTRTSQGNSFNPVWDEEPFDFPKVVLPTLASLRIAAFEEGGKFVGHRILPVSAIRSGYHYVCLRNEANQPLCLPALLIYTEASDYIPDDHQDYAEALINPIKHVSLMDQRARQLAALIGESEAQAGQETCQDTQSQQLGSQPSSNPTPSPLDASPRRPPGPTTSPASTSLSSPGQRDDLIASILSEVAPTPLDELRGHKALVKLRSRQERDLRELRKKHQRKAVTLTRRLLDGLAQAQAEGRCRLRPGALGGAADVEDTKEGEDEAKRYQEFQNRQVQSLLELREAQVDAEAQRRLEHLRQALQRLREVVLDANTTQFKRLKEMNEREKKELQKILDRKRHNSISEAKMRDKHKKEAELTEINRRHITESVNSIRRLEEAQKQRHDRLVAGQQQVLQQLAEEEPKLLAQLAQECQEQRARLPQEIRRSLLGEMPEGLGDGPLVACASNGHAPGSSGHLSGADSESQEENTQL
ADAM10 ctr: counter-screen for ADAM17 exosite inhibitors: inhibitors of human ADAM10. shares compounds with ADAM17 inh. recombinant ADAM10, EDANS/DABCYL FRET peptide cleavage, 3 h. actives 47% (n = 2,900). inhibition, % at 6.95 µM;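 active means mean inhibition over the triplicate runs exceeds the activity threshold set in the earlier primary screen, cut at about 20% in these data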
ADAM17 confirm: human ADAM17 inhibition, confirmation | AID 743257 | shares compounds with ADAM17 inh | recombinant ADAM17, EDANS/DABCYL QFRET peptide cleavage | inhibition, % at 6.95 µM | actives 65% (n = 2,900);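 active means mean inhibition across replicates above the hit cutoff set in the primary screen, cut at about 8.5% in these data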
Of the large screens only hits and unclear results are named; the others gave an inactive call (follow-up assays come after a bar, where shown). Most compounds without a hit are left out; they make up all but 2.9% or so of the library.

O=[N+]([O-])c1cccc(OC[C@@H](O)CN2CCC(C(O)(c3ccccc3)c3ccccc3)CC2)c1	none
CC(C)N(C(=O)COC(=O)c1cc(Cl)cc(Cl)c1N)C(C)C	none
COc1ccc(NC(=O)C2CCCCN2S(=O)(=O)c2ccccc2)cc1S(=O)(=O)N1CCOCC1 (stereo not drawn)	none
COC(=O)[C@H](CC(C)C)N1Cc2nnn(Cc3ccc(C)cc3)c2-c2cc(F)ccc2S1(=O)=O	ADAM17 inh 10 | ADAM10 ctr inactive | ADAM17 confirm 14
COc1ccc(NC(=O)C(CCCCNC(=O)OC(C)(C)C)NC2(C(=O)NCCc3c[nH]c4ccccc34)CCCCC2)cc1 (stereo not drawn)	none (no result: proKLK7 act)
O=C(CSc1nnc(-c2cccnc2)n1C1CCCCC1)N1CCCC1	none
Cc1ccc(/C=N/N2CCN(c3ccccn3)CC2)o1	none
CN1CCCN(C(=O)C2CCCN(C(=O)c3ccc4c(c3)NC(=O)CS4)C2)CC1 (stereo not drawn)	none
COc1ccc(/C=N/NC(=O)c2cnccn2)c(OC)c1OC	none
CC(C)N(c1ccccc1)c1ccc(NC(=O)COC(=O)CCN2C(=O)c3cccc([N+](=O)[O-])c3C2=O)cc1	ADAM17 inh 8.7 | ADAM10 ctr 25 | ADAM17 confirm 15
CCn1c(SCC(=O)Nc2ccccc2-c2ccccc2)nnc1-c1ccc(Cl)cc1	none
CCc1ccc2c(c1)NC(=O)C2(C)Cc1ccccc1OC (stereo not drawn)	none
O=C(OCc1nc2scc(-c3ccccc3)c2c(=O)[nH]1)c1cc(Cl)ccc1[N+](=O)[O-]	ADAM17 inh 8.6 | ADAM10 ctr inactive | ADAM17 confirm inactive
C[C@@H](NC(=O)c1nc[nH]c1C(=O)N1CCc2ccccc2C1)c1ccccc1	ADAM17 inh 9.0 | ADAM10 ctr inactive | ADAM17 confirm inactive
COc1cccc(CN(C)C(=O)c2ccc(OCC(=O)Nc3cccc(C(F)(F)F)c3)c(OC)c2)c1	ADAM17 inh 8.8 | ADAM10 ctr 25.9 | ADAM17 confirm 15.3
O=C1/C(=C/C=C/c2ccccc2)Oc2c1ccc(O)c2CN1CCN(CCO)CC1	none
CCOC(=O)CC[C@@]1(C(=O)OCC)C[C@@H](CC(=O)NCc2ccc(OC)c(OC)c2)C(=O)N2CCCC=C21	none
Cc1ccccc1OCCC(=O)OCC(=O)Nc1cc(S(=O)(=O)N2CCOCC2)ccc1Cl	ADAM17 inh 10.7 | ADAM10 ctr inactive | ADAM17 confirm inactive
COCCNc1nc(N)c([N+](=O)[O-])c(NCc2ccccc2)n1	none
Cc1[nH]ncc1-c1nc2ccccc2[nH]1	none
COc1cc2c(cc1OC)C(=S)NC1(CCCC1)C2	none
CCN1/C(=C\C=C(C(C)=O)C(C)=O)Sc2ccccc21	ADAM17 inh 10.1 | ADAM10 ctr inactive | ADAM17 confirm 9.1
CCOC(=O)C1=CCN(S(=O)(=O)c2ccc(C)cc2)C1c1ccc(CC)cc1 (stereo not drawn)	ADAM17 inh 8.8 | ADAM10 ctr 20.1 | ADAM17 confirm 15.8
COc1ccc(N(C(=O)CNC(=O)c2cccs2)C(C(=O)NCC2CCCO2)c2ccccc2)cc1 (stereo not drawn)	none
Cc1ccc(CS(=O)Cc2ccc(C(=O)N3CCN(c4ccccn4)CC3)o2)cc1 (stereo not drawn)	none
CCOC(=O)C1=CCN(S(=O)(=O)c2ccccc2F)C1c1cccc(Br)c1 (stereo not drawn)	ADAM17 inh 9.2 | ADAM10 ctr inactive | ADAM17 confirm 9.5
Cc1ccc(-n2c(C3CC3c3ccc(Cl)cc3)n[nH]c2=S)cc1 (stereo not drawn)	ADAM17 inh 12 | ADAM10 ctr inactive | ADAM17 confirm 12
Nc1[nH]c(C(=O)c2ccccc2)c(-c2ccccc2C(F)(F)F)c1C(=O)NCCc1c[nH]c2ccccc12	ADAM17 inh 9.4 | ADAM10 ctr inactive | ADAM17 confirm inactive
O=C(CSc1ccc([N+](=O)[O-])cn1)Nc1nccs1	none
CN(C(=O)NC1CCCCC1)[C@H]1C[C@H]2c3[nH]c4ccccc4c3CCN2C(=O)[C@H]1CO	none
O=C1NC(=O)C(Cc2ccc(Cl)cc2)(c2ccccc2)N1 (stereo not drawn)	ADAM17 inh 40 | ADAM10 ctr inactive | ADAM17 confirm 65
Cc1cc(S(=O)(=O)NCc2ccccc2)ccc1OCC(=O)Nc1cccc([N+](=O)[O-])c1	ADAM17 inh 8.7 | ADAM10 ctr 35 | ADAM17 confirm 22
COC(=O)C1CN(Cc2cn(CCOC(C)=O)nn2)CCS(=O)(=O)N1Cc1ccc(OC)cc1 (stereo not drawn)	none
Cc1nnc(SCC(=O)NC2CCCCC2C)s1 (stereo not drawn)	none
C[C@@H]1CC[C@]2(O[C@H](CCO)C[C@@H](O)[C@@H]2O)O1	ADAM17 inh 8.8 | ADAM10 ctr inactive | ADAM17 confirm inactive
Cc1ccc(S(=O)(=O)N2c3ccccc3OC(C(=O)OC(C)(C)C)(C(=O)OC(C)(C)C)C2CC(=O)c2ccccc2)cc1 (stereo not drawn)	none
CCOC(=O)[C@]12CCCC=C1N(Cc1cccc3ccccc13)C(=O)[C@H](CC(=O)NCCc1ccccc1OC)C2	ADAM17 inh 9.7 | ADAM10 ctr 23.9 | ADAM17 confirm 16.6
OC[C@@H]1CN(CCc2ccccc2)C[C@H](n2cnc3c(NCc4ccc(F)cc4)ncnc32)O1	none
Cc1cc(C)c2sc(N(CCN(C)C)C(=O)c3ccc4ccccc4c3)nc2c1	ADAM17 inh 10 | ADAM10 ctr inactive | ADAM17 confirm inactive
CC(NC(=O)COC(=O)C1(C)CC1(Cl)Cl)c1ccccc1 (stereo not drawn)	ADAM17 inh 8.8 | ADAM10 ctr 30 | ADAM17 confirm 9.5
CCn1c(SCC(=O)N/N=C/C=C/c2ccccc2[N+](=O)[O-])nnc1-c1ccc(Cl)cc1	none
CCc1cc(/C(Cc2ccc3ccccc3n2)=N\O)c(O)cc1O	ADAM17 inh 9.2 | ADAM10 ctr 29.7 | ADAM17 confirm 21.7
Cc1ccc(CC2(c3ccccc3)NC(=O)NC2=O)cc1 (stereo not drawn)	ADAM17 inh 18 | ADAM10 ctr inactive | ADAM17 confirm 18
Cc1ccc(C(=O)OCC(=O)c2c[nH]c3ccccc23)cc1S(=O)(=O)N1CCOCC1	ADAM17 inh 10.0 | ADAM10 ctr inactive | ADAM17 confirm inactive
CCOc1cc(CNCCO)cc(Br)c1OCc1ccc(Cl)cc1	ADAM17 inh 12 | ADAM10 ctr inactive | ADAM17 confirm inactive
O=C(CSc1nc2ccccc2c(=O)n1-c1ccc(Cl)cc1)NNC(=S)Nc1ccccc1	none

Screening data: PubChem BioAssay, The Scripps Research Institute Molecular Screening Center
